Measured values from PubChem BioAssay (NCI).
About 79,000 compounds went through this panel and 15% of them were active in at least one assay; those are over-represented in the sample as a whole. Values without a mark were called inactive. Calls of active or inactive are those of the source. Rule as the data show it: active = growth inhibition above about 70%; inactive = the rest.

Assay: NCI Yeast Anticancer Drug Screen. Data for the mlh1 strain (AID 171);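 also: 0% = growth of vehicle-treated control cultures of the same strain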
Conditions: S. cerevisiae mlh1 strain growth inhibition, stronger effect = higher value
Experimental: Growth inhibition of yeast strains with defined genetic alterations is measured as a screen for potential anti-cancer activity. Selected strains with alterations in DNA damage repair or cell cycle control were exposed to compounds and growth inhibition was measured relative to vehicle treated controls. The strain used in this assay is mlh1

SMILES: CCCCCCCCCCNC(=O)OCC
- growth inhibition (at 1.2 µM): -3%
- growth inhibition (at 3.7 µM): 2%
- growth inhibition (at 11.0 µM): 1%
- growth inhibition (at 33.0 µM): 20%
- growth inhibition (at 100.0 µM): 99% (active)

SMILES: Fc1ccc(NC(=S)SCc2ccc(Cl)c(Cl)c2)cc1F
- growth inhibition (at 1.2 µM): -13%
- growth inhibition (at 3.7 µM): -7%
- growth inhibition (at 11.0 µM): 27%
- growth inhibition (at 33.0 µM): 99% (active)
- growth inhibition (at 100.0 µM): 98% (active)

SMILES: CN=C(N)N/N=C/c1ccc2c(c1)Cc1ccccc1-2
- growth inhibition (at 1.2 µM): -24%
- growth inhibition (at 3.7 µM): -18%
- growth inhibition (at 11.0 µM): -17%
- growth inhibition (at 33.0 µM): -10%
- growth inhibition (at 100.0 µM): 91% (active)

SMILES: CCCN(CCC)CC(O)c1cc(-c2ccc(Cl)cc2)nc2c(C)c(Cl)ccc12 (stereo not given)
- growth inhibition (at 1.2 µM): -3%
- growth inhibition (at 3.7 µM): -2%
- growth inhibition (at 11.0 µM): 99% (active)
- growth inhibition (at 33.0 µM): 98% (active)
- growth inhibition (at 100.0 µM): 95% (active)

SMILES: S=C(Nc1ccc(Cl)c(Cl)c1)SCc1ccc2c(c1)OCO2
- growth inhibition (at 1.2 µM): -6%
- growth inhibition (at 3.7 µM): 66%
- growth inhibition (at 11.0 µM): 99% (active)
- growth inhibition (at 33.0 µM): 99% (active)
- growth inhibition (at 100.0 µM): 95% (active)

SMILES: O=C(O)c1ccccc1NC(=S)c1ccccc1
- growth inhibition (at 1.2 µM): 3%
- growth inhibition (at 3.7 µM): 5%
- growth inhibition (at 11.0 µM): 3%
- growth inhibition (at 33.0 µM): 5%
- growth inhibition (at 100.0 µM): 62%

SMILES: CCCCOC(=O)N[C@H]1CCc2cc(OC)c(OC)c(OC)c2-c2ccc(SC)c(=O)cc21
- growth inhibition (at 1.2 µM): -4%
- growth inhibition (at 3.7 µM): -3%
- growth inhibition (at 11.0 µM): 2%
- growth inhibition (at 33.0 µM): 27%
- growth inhibition (at 100.0 µM): 90% (active)

SMILES: O=C(NC(Nc1ccc(F)c(Cl)c1)(C(F)(F)F)C(F)(F)F)C(C(F)(F)F)C(F)(F)F
- growth inhibition (at 1.2 µM): 26%
- growth inhibition (at 3.7 µM): 25%
- growth inhibition (at 11.0 µM): 54%
- growth inhibition (at 33.0 µM): 94% (active)
- growth inhibition (at 100.0 µM): 98% (active)
